# Test results from the supplement of paper PMC3334620.
# Whole data set: some 33,000 sequences, median “E-score (-0.5 to 0.5)” near -0.0059, cut for the highest 2% near 0.26. The list comes from a sample in which the highest values are over-represented; it also holds similar and randomly drawn sequences.
# Target: T1, Cin5 (UniProt P40917)
# T1 sequence: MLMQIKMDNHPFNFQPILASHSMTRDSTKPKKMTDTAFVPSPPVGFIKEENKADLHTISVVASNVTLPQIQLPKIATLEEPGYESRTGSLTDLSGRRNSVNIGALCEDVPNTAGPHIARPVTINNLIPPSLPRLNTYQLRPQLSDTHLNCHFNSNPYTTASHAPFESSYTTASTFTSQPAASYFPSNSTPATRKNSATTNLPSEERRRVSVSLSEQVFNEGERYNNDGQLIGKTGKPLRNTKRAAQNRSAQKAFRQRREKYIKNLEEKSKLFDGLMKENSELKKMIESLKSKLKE
# Assay: PBM E-score (8-mer binding enrichment) (E-score (-0.5 to 0.5)); higher = stronger / more preferred TF binding
# Details: protein concentration: 100 nM; construct: GST-full length
# Protocol: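 Universal 'all 10-mer' protein binding microarrays (Agilent AMADID 015681) probed with GST-tagged S. cerevisiae TFs (full-length or DBD) made by in vitro transcription/translation (PURExpress), about 100-200 nM. Bound TF was detected with fluorescent anti-GST. Each ungapped 8-mer (which stands for itself and its reverse complement) is scored by the PBM enrichment score (E-score), a modified Wilcoxon-Mann-Whitney statistic from -0.5 to +0.5, computed with the Universal PBM Analysis Suite. Scale: above 0.35 generally sequence-specific binding.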
row,Sequence,PBM E-score
1,ATTAACTC,0.17
2,ACGAATTA,0.0396
3,ACTGTTGA,-0.0374
4,TTACGCAA,0.306
5,AGGCTAAT,0.0863
6,AAAGGCGG,-0.104
7,CGCTTACG,0.379
8,CTTAAACC,-0.192
9,ATATATAT,0.146
10,CGTGTAAA,-0.142
11,ATAGATAA,0.267
12,CTTACACA,0.259
13,ATCATATA,0.269
14,AACATGTC,0.0503
15,ATTACTAA,0.334
16,TACGGGAA,-0.108
17,ATTACGAC,0.232
18,CTTGATTA,0.222
19,GTCTAACA,-0.192
20,TACCGGTA,0.0137
21,AGGTATTG,0.126
22,AAGACTCG,-0.0863
23,ACCTACTC,0.0706
24,ATAATCAT,0.377
25,CACCCAGG,-0.237

row,Sequence,PBM E-score
1,ATGTGATA,0.266
2,GACGTCAC,0.00326
3,ATAGGGCA,-0.0914
4,ACATAAGA,0.3
5,GTGCCAAC,-0.0934
6,CTATACTA,0.198
7,AATACTGT,0.258
8,GTACAGCA,-0.134
9,CAGGGCGC,-0.0291
10,ATGATCGA,0.0882
11,ATAATCAA,0.227
12,GTTCGACA,0.0859
13,GCGCAGAC,-0.178
14,AATCATCC,0.227
15,CGGACCCC,-0.295
16,ACAGCTTA,0.195
17,AATTAGAG,0.146
18,CAGTAATC,0.15
19,GAACGGAA,0.176
20,CAGTCCGA,-0.0341
21,ACAATCCA,0.209
22,GAATATAC,0.195
23,GAGGTGCA,-0.0183
24,CCCCCCCA,-0.464
25,GAAGCGAA,-0.0046

row,Sequence,PBM E-score
1,CTTATTCC,0.117
2,TCATATAA,0.197
3,GAACTAGA,-0.00859
4,AATACAAC,0.236
5,GGTATGAA,0.126
6,AATCAAAT,0.176
7,ATATTATC,0.233
8,GACGTCCC,-0.0301
9,ATTAGTTA,0.315
10,ATTGCTGA,0.115
11,CTAGGAAC,-0.124
12,TTATCAAA,0.298
13,AGGTAAGC,0.321
14,CAAATATA,0.166
15,AACTGGAA,0.0471
16,AAGGCACC,-0.0903
17,GAATACCA,0.207
18,ATCCGACG,0.0285
19,AATTATTA,0.242
20,ACGTCTCA,0.124
21,GTTAACAA,0.17
22,AATCGCTG,-0.0284
23,CCTATTAC,0.0787
24,CGTGCCGA,-0.115
25,ACTGGAGC,-0.253

row,Sequence,PBM E-score
1,GTCACACA,0.0464
2,GGGACATA,0.0818
3,CCTTGAGC,-0.155
4,GAACCCAC,0.121
5,CAAGAAGC,0.0478
6,CCACGGAC,-0.237
7,AGACACCT,-0.048
8,GAAAGATA,0.31
9,CCCCTCTC,-0.318
10,AAACTAAG,0.185
11,ATATACTA,0.318
12,TGGGGTAA,0.0776
13,CCTTTGTC,-0.0179
14,ACCGTTTA,-0.034
15,GAAATGTA,0.143
16,ACAATAAC,0.143
17,CGGCTTAG,-0.0489
18,ACATAAAA,0.22
19,AAAACGGA,0.0411
20,ATAACATA,0.26
21,ACAACCAG,-0.00422
22,AATTATGG,0.156
23,CGGAACGA,0.287
24,ATATTCCA,0.274
25,CTAAATAA,0.0261

row,Sequence,PBM E-score
1,CGGAACAC,0.177
2,AAAGATGA,0.00284
3,GATCCCTA,-0.0517
4,CTGTCATA,0.0932
5,ATGTAATG,0.193
6,CGAATGAA,0.0154
7,AAGTCAAC,0.0456
8,AGTATAAT,0.301
9,ACTTTGAG,-0.126
10,ATCATATG,0.169
11,TCGGCCGA,0.0246
12,ATATTTGC,0.209
13,ATTATAAT,0.265
14,GAAACGCC,0.114
15,GCATATTA,0.246
16,GACTTGAC,-0.208
17,ACAAATTA,0.269
18,CGTGCTGA,0.0279
19,GCATTATA,0.152
20,ATAGGCAA,0.157
21,AAATGATA,0.279
22,ATGTAAGG,0.103
23,CCTTCTTC,-0.107
24,CAATATAG,0.225
25,CTTAGGTC,-0.0156

row,Sequence,PBM E-score
1,GATATTCA,0.0685
2,GTTATACA,0.181
3,GCGCGCGC,0.306
4,GCCGCGAC,-0.086
5,CCGCCCCA,0.109
6,AAACTAAT,0.312
7,TCCCAGAA,-0.129
8,ATACATAT,0.318
9,ATATCGCA,-0.00978
10,ACCTTACG,0.0253
11,CACCCCCC,-0.498
12,CTTTATTA,0.0651
13,ATACAATA,0.278
14,ACTTCGCC,0.0471
15,ATACTGAT,0.283
16,AAAAAATA,0.213
17,AGCTTACG,0.337
18,CTGCCCGA,-0.00627
19,ATTAGATG,0.239
20,CTGTAATC,0.128
21,AATTGGGT,0.319
22,GTATTAAA,0.149
23,GACTGCCC,-0.188
24,TAATGGTA,-0.00375
25,CGTAAAGC,-0.147

row,Sequence,PBM E-score
1,CCGCCTAA,-0.0943
2,CAGAACGA,0.0474
3,GAACAGAC,0.0587
4,ATTAATGG,0.156
5,AATACGTA,0.313
6,CGCCAAGC,-0.235
7,ATATAATA,0.303
8,ATGACATA,0.296
9,GAATGTGA,0.00014
10,CCAGTTAA,0.134
11,GATATGAA,0.0853
12,GCGCGCGA,0.104
13,ACATAACT,0.197
14,GTCACAAA,-0.0564
15,GTATAAAA,0.26
16,CAGTAACC,-0.021
17,GCTATCCC,-0.129
18,CACTGAAC,0.0413
19,ATTGAATC,-0.0743
20,GGCGGCAA,-0.184
21,CGGTAACG,-0.0557
22,GCACCTAA,-0.0501
23,CAACGGTA,-0.181
24,GTGACATA,0.303
25,ATATTACC,0.317

row,Sequence,PBM E-score
1,CAAAAAGG,-0.138
2,CTGGACCA,-0.148
3,CGTAACCA,0.192
4,TAATACAA,0.232
5,GTGACTAA,0.123
6,ATTAACAA,0.274
7,GATAGTAA,0.195
8,ACTGCAAC,-0.0484
9,AAGTCAGA,0.0006
10,GGGGTGTA,-0.208
11,CCGCGGGC,0.0691
12,GGGTCACC,-0.297
13,ACGAAGAT,0.116
14,CGCTTAGC,-0.0166
15,ACAGACAA,0.28
16,ACTCCCGC,-0.0164
17,CACGGGTA,-0.0916
18,AAATAATG,0.21
19,ACACATAC,0.0411
20,CTGACGTC,0.035
21,AACTATAT,0.294
22,GGTATAAA,0.154
23,ATAGCTTA,0.154
24,CTGACCGC,-0.068
25,CCTGAAAA,-0.101

row,Sequence,PBM E-score
1,ACTTACGA,0.207
2,AGACCTTC,-0.134
3,CCGCGTGC,-0.0723
4,AAATAAAT,0.246
5,AAATTAGT,0.293
6,GTAAATAA,0.189
7,AATATTAG,0.215
8,GGTATCAC,0.0115
9,GACAGCTC,-0.237
10,TAGATCAA,0.0289
11,ACTCTGGG,-0.0166
12,TAAGAAGA,0.122
13,CTGATTTA,0.0451
14,ACCAAGAT,0.146
15,ATATGAAA,0.259
16,CTCGATTC,0.119
17,GGGATTAC,0.264
18,CGTTTCCA,0.0865
19,GAGTATCA,-0.0396
